Test results taken from PubChem BioAssay AID1347420 (Sanford-Burnham Center for Chemical Genomics, 2020).
Screen size: about 1,300 compounds; about 980 (75%) were called active. Another 4% or so got no clear call; they are omitted. This is one part of the list.

Biological target: Sulfhydryl oxidase 1 (Homo sapiens) (UniProt O00391)
Experiment: QSOX1 enzyme inhibitors, primary screen, biochemical, HyperBlu H2O2 luminescence, HTS (AID 1347420); further: values above 100% were filed as inconclusive
Settings: recombinant QSOX1, HyperBlu H2O2 luminescence; at 12.5 µM; active compounds read high; active = any value above zero

Chain of Sulfhydryl oxidase 1 (Homo sapiens) (O00391 whole entry, looked up): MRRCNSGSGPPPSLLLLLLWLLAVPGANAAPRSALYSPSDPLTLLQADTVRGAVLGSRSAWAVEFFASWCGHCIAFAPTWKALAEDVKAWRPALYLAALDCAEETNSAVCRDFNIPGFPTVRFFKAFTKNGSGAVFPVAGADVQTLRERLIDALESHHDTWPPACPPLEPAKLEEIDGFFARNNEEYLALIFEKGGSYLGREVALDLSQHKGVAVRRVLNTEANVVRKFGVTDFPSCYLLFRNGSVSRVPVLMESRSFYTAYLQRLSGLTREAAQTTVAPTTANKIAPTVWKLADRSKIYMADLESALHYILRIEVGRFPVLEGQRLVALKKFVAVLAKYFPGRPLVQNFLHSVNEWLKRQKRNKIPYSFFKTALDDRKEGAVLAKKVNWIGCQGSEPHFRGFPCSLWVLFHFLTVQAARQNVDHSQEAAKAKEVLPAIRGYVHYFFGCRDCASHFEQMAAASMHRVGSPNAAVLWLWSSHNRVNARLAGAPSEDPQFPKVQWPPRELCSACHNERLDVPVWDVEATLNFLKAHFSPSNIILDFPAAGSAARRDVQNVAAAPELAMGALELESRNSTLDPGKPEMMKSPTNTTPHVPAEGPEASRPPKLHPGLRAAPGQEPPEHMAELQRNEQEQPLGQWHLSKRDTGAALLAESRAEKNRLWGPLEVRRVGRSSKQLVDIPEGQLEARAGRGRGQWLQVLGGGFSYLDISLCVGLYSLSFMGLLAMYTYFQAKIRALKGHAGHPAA

Row | Structure (SMILES) | inhibition
1 | Fc1cccc(/C=N/N=C/c2cccc(F)c2)c1 | -1.8% (inactive)
2 | O=C1CCc2cc(OCCCCc3nnnn3C3CCCCC3)ccc2N1 | 11.5% (active)
3 | C/C(=C\c1ccc(C(=O)O)cc1)c1ccc2c(c1)C(C)(C)CCC2(C)C | 5.8% (active)
4 | FC(F)(F)c1ccccc1-n1ccnc1 | -11.4% (inactive)
5 | CNCCNS(=O)(=O)c1cccc2cnccc12 | 3.8% (active)
6 | CN[C@H](CC(C)C)C(=O)N[C@H]1C(=O)N[C@@H](CC(N)=O)C(=O)N[C@H]2C(=O)N[C@H]3C(=O)N[C@H](C(=O)N[C@H](C(=O)O)c4cc(O)cc(O)c4-c4cc3ccc4O)[C@H](O)c3ccc(c(Cl)c3)Oc3cc2cc(c3O[C@@H]2O[C@H](CO)[C@@H](O)[C@H](O)[C@H]2O[C@H]2C[C@](C)(N)[C@H](O)[C@H](C)O2)Oc2ccc(cc2Cl)[C@H]1O | -8.2% (inactive)
7 | CCN(Cc1ccncc1)C(=O)C(CO)c1ccccc1 (stereo unspecified) | 1.5% (active)
8 | CCOC(=O)C1=C(C)NC(C)=C(C(=O)OC)C1c1cccc([N+](=O)[O-])c1 (stereo unspecified) | 14% (active)
9 | CN1CCC(=C2c3ccccc3CC(=O)c3sccc32)CC1 | 6.3% (active)
10 | CC(N)=NCCCC[C@@H](N)C(=O)O | 5% (active)
11 | Cc1nnc(SCC2=C(C(=O)O)N3C(=O)[C@@H](NC(=O)Cn4cnnn4)[C@H]3SC2)s1 | 10.4% (active)
12 | O=C(O)c1cc(=O)c2c(Cl)cc(Cl)cc2[nH]1 | 23.5% (active)
13 | O=c1[nH]c(=O)n([C@H]2C[C@H](O)[C@@H](CO)O2)cc1Br | 6.3% (active)
14 | NC(N)=N[C@@H](CCC(=O)O)C(=O)O | 10.9% (active)
15 | OCc1cc(C(O)CNCCCCCCOCCCCc2ccccc2)ccc1O (stereo unspecified) | 34.4% (active)
16 | Cc1cccc(C)c1OCC(C)N (stereo unspecified) | -6% (inactive)
17 | O=C(c1cc(O)c(O)c([N+](=O)[O-])c1)c1ccccc1F | 83.5% (active)
18 | O=[N+]([O-])c1cccc2c(Br)[nH]nc12 | 47.4% (active)
19 | O=c1[nH]c(=O)c2nc3ccccc3nc2[nH]1 | 3.9% (active)
20 | CC(C)(C)NCC(O)c1ccc(O)c(CO)c1 (stereo unspecified) | 17.3% (active)
21 | N[C@@H](Cc1ccc(O)c(O)c1)C(=O)O | 43.6% (active)
22 | CC[C@@H](C)[C@H]1O[C@]2(CC[C@@H]1C)C[C@@H]1C[C@@H](C/C=C(\C)[C@@H](O[C@H]3C[C@H](OC)[C@@H](O[C@H]4C[C@H](OC)[C@@H](O)[C@H](C)O4)[C@H](C)O3)[C@@H](C)/C=C/C=C3\CO[C@@H]4[C@H](O)C(C)=C[C@@H](C(=O)O1)[C@]34O)O2 | 10.8% (active)

Row | Structure (SMILES) | inhibition
23 | COc1ccc(C(=O)NCc2cccnc2)cc1C(=O)NCc1cccnc1 | 1.3% (active)
24 | O=S(=O)(c1cccc2c(I)cccc12)N1CCCNCC1 | 6% (active)
25 | N=c1nc(N2CCCCC2)cc(N)n1O | 1.6% (active)
26 | CC1=C(C(=O)O)N2C(=O)[C@@H](NC(=O)C(N)C3=CCC=CC3)[C@H]2SC1 (stereo partly specified) | 20.2% (active)
27 | CNC[C@H](O)c1ccc(O)c(O)c1 | 53.5% (active)
28 | O=C1c2ccccc2C(=O)c2c(NCCc3ccc(O)cc3)ccc(NCCc3ccc(O)cc3)c21 | 60.9% (active)
29 | NCCCCCCCCCCN | 12.8% (active)
30 | O=C(O)CCc1nc(-c2ccccc2)c(-c2ccccc2)o1 | -0.1% (inactive)
31 | N=C(N)N1CCc2ccccc2C1 | 18.5% (active)
32 | CC1=C(CC(=O)O)c2cc(F)ccc2/C1=C\c1ccc(S(C)=O)cc1 (stereo unspecified) | 14.1% (active)
33 | CN1C(C(=O)Nc2ccccn2)=C(O)c2ccccc2S1(=O)=O | 35.6% (active)
34 | Ic1ccc(N2CCN(Cc3c[nH]c4ncccc34)CC2)cc1 | 23.8% (active)
35 | CC(C)(C)c1ccc(C(O)CCCN2CCC(C(O)(c3ccccc3)c3ccccc3)CC2)cc1 (stereo unspecified) | 6.1% (active)
36 | Cn1cnc2c(NCc3ccccc3)nc(NCCO)nc21 | 12.8% (active)
37 | COC(=O)C1=C(C)NC(C)=C(C(=O)OCCN(C)Cc2ccccc2)C1c1cccc([N+](=O)[O-])c1 (stereo unspecified) | 6.8% (active)
38 | NC(=O)c1cccc(N)c1 | 19% (active)
39 | CC(C)(C=O)Cc1cc(C(C)(C)C)c(O)c(C(C)(C)C)c1 | 2.8% (active)
40 | COc1cc(/C=C(\C#N)C(=O)Nc2nnc(C(F)(F)F)s2)ccc1OCc1ccc(C(F)(F)F)cc1C(F)(F)F | -0.4% (inactive)
41 | CCCN(CC1CC1)c1nc(C)nc(Nc2c(Cl)cc(Cl)cc2Cl)c1Cl | 3.7% (active)
42 | N[C@@H](Cn1ccc(=O)c(O)c1)C(=O)O | 10.1% (active)
43 | CCc1c(C(=O)NCCc2ccc(N3CCCCC3)cc2)[nH]c2ccc(Cl)cc12 | 13.2% (active)
44 | CCOC(=O)C(C)(C)Oc1ccc(Cl)cc1 | -1.7% (inactive)

Row | Structure (SMILES) | inhibition
45 | O=C1/C(=C/c2ccsc2)CC/C1=C\c1cccs1 | 17.5% (active)
46 | CCOC(=O)C(C)Oc1cccc2c(=O)n(CC(=O)Nc3ccc4c(c3)OCCO4)ccc12 (stereo unspecified) | 9.3% (active)
47 | CCCCCCCCCCCCCCC[C@H](O)[C@H](N)CO | 18.5% (active)
48 | CC(C)(CO)Cc1cc(C(C)(C)C)c(O)c(C(C)(C)C)c1 | -2.3% (inactive)
49 | C#C[C@]1(O)CC[C@H]2[C@@H]3CCC4=Cc5oncc5CC4(C)[C@H]3CCC21C (stereo partly specified) | 22.1% (active)
50 | COc1ccc(-c2cc3ncc(C)n3c(Nc3ncccc3C(N)=O)n2)cc1OC | 20.4% (active)
51 | CCCCCC(O)c1cccc(OCc2ccc3ccccc3n2)c1 (stereo unspecified) | -4.5% (inactive)
52 | CC(/C=C/c1cccc(Oc2ccc(F)cc2)c1)N(O)C(N)=O (stereo unspecified) | 17.2% (active)
53 | CCCC[C@@]1(C2CCCC2)Cc2cc(OCC(=O)O)c(Cl)c(Cl)c2C1=O | 25.1% (active)
54 | NC(N)=NC(=O)Cc1c(Cl)cccc1Cl | 16.4% (active)
55 | Cc1ccc([N+](=O)[O-])cc1S(=O)(=O)N(C)C | -9.6% (inactive)
56 | O=C(O)/C=C/c1cnc[nH]1 | 10.6% (active)
57 | NC[C@H]1O[C@@H](n2cnc3c(N)ncnc32)[C@H](O)[C@@H]1O | 16.1% (active)
58 | CN(C)CC[C@@H](c1ccc(Cl)cc1)c1ccccn1 | 3.5% (active)
59 | O=c1onc2n1-c1cc(Br)ccc1OC2 | 5.7% (active)
60 | Brc1c(NC2=NCCN2)ccc2nccnc12 | 21.8% (active)
61 | CNC1(C)C2CCC(C2)C1(C)C (stereo unspecified) | -4.4% (inactive)
62 | Cc1ccc(C(=O)Nc2ccc(S(=O)(=O)[O-])c3c2C(S(=O)(=O)[O-])=[C+]C(S(=O)(=O)O)=[C+]3)cc1NC(=O)c1cccc(NC(=O)Nc2cccc(C(=O)Nc3cc(C(=O)Nc4ccc(S(=O)(=O)[O-])c5c4C(S(=O)(=O)[O-])=[C+]C(S(=O)(=O)O)=[C+]5)ccc3C)c2)c1 | 17.8% (active)
63 | COc1cc2nc(N3CCN(C(=O)c4ccco4)CC3)nc(N)c2cc1OC | 5.9% (active)
64 | CN=C(NC#N)NCCSCc1nc[nH]c1C | 13.2% (active)
65 | O=C1Cc2c([nH]c3ccc(Br)cc23)-c2ccccc2N1 | 1.7% (active)
66 | COCc1nc2c([nH]1)c(=O)n(C)c(=O)n2CC(C)C | 3% (active)

Row | Structure (SMILES) | inhibition
67 | CC(C)C[C@H]1C(=O)N2CCC[C@H]2[C@]2(O)O[C@](NC(=O)[C@@H]3C=C4c5cccc6[nH]c(Br)c(c56)C[C@H]4N(C)C3)(C(C)C)C(=O)N12 | 33.5% (active)
68 | CCCn1c(=O)c2[nH]c(C3CCCC3)nc2n(CCC)c1=O | 5.5% (active)
69 | N=C(N)SCCc1ccc(CCSC(=N)N)cc1 | 9% (active)
70 | COC(=O)c1c(C)[nH]c(C)c1C(=O)c1ccccc1Cc1ccccc1 | -0.5% (inactive)
71 | Cc1nn(-c2ccccc2)c(C)c1C=NN1CCN(Cc2ccccc2)CC1 | -0.7% (inactive)
72 | C[C@@]1(C2CCCC2)Cc2cc(OCC(=O)O)c(Cl)c(Cl)c2C1=O | 18.3% (active)
73 | CNCCC(Oc1ccccc1OC)c1ccccc1 (stereo unspecified) | 2.8% (active)
74 | COc1ccc(CN(CCN(C)C)c2ccccn2)cc1 | 36.6% (active)
75 | NC1(C(=O)O)CCCCC1 | 12.2% (active)
76 | CC(C)NC[C@H](O)c1ccc(O)c(O)c1 | 38.5% (active)
77 | N[C@H](C(=O)O)[C@H](Cc1ccccc1)C(=O)O | 4.3% (active)
78 | NC(CCCP(=O)(O)O)C(=O)O (stereo unspecified) | 4% (active)
79 | Clc1ccc(N2CCN(Cc3cc4ccccn4n3)CC2)cc1 | 63.8% (active)
80 | CCC1(O)CC2CN(CCc3c([nH]c4ccccc34)[C@@](C(=O)OC)(c3cc4c(cc3OC)N(C)C3[C@]45CCN4CC=C[C@@](CC)([C@@H](OC(C)=O)[C@]3(O)C(=O)OC)[C@H]45)C2)C1 (stereo partly specified) | 18.8% (active)
81 | CCn1cc(C(=O)O)c(=O)c2ccc(C)nc21 | 10.1% (active)
82 | O=C1N=C([O-])CN1/N=C/C1=C[C+]=C(c2ccc([N+](=O)[O-])cc2)O1 | 53% (active)
83 | Cn1ccnc1 | 9.1% (active)
84 | CC1(C)CCC=[N+]1[O-] | 6.8% (active)
85 | CCCCOC(=O)NS(=O)(=O)c1sc(CC(C)C)cc1-c1ccc(Cn2c(CC)nc3c(C)cc(C)nc32)cc1 | 15.1% (active)
86 | O=[N+]([O-])c1ccc(CSc2ncnc3c2ncn3[C@@H]2O[C@H](CO)[C@H](O)C2O)cc1 (stereo partly specified) | 33.9% (active)
87 | Cn1cnc2c1c(=O)[nH]c(=O)n2C | 0% (inactive)
88 | CCCCCCCCCCCCCCCCCCOC[C@H](COP(=O)([O-])OCC[N+](C)(C)C)OC | -5.6% (inactive)

Row | Structure (SMILES) | inhibition
89 | COc1ccc(Cc2nccc3cc(OC)c(OC)cc23)cc1OC | -10.3% (inactive)
90 | C[C@]12CC[C@@H]3c4ccc(O)cc4CC[C@H]3[C@@H]1CC[C@@H]2O | 24.6% (active)
91 | C[C@](N)(Cc1ccc(O)cc1)C(=O)O | 2.9% (active)
92 | CC(N)C(=O)OC(C)(C)Cc1ccc(Cl)cc1 (stereo unspecified) | 5.6% (active)
93 | COc1cc2c(cc1OC)-c1cc(=Nc3c(C)cc(C)cc3C)n(C)c(=O)n1CC2 | 4.4% (active)
94 | NS(=O)(=O)c1cc2c(cc1Cl)NC(C1CC3C=CC1C3)NS2(=O)=O (stereo unspecified) | 44.4% (active)
95 | S=C([S-])OC1CC2C[C+]1C1CCCC21 (stereo unspecified) | 1.4% (active)
96 | Clc1ccc(Cn2c(CN3CCCC3)nc3ccccc32)cc1 | -2.3% (inactive)
97 | CN(C)CCCc1cc(C(=O)Nc2ccc(-c3ccncc3)cc2)ccc1O | 14.6% (active)
98 | CCC1(O)CC2CN(CCc3c([nH]c4ccccc34)[C@@](C(=O)OC)(c3cc4c(cc3OC)N(C=O)C3[C@]45CCN4CC=C[C@@](CC)([C@@H](OC(C)=O)[C@]3(O)C(=O)OC)[C@H]45)C2)C1 (stereo partly specified) | 2.9% (active)
99 | NC12CC3CC(CC(C3)C1)C2 | 33.3% (active)
100 | O=C(c1ccc(Cl)cc1)N1CCN(c2ccc([N+](=O)[O-])c3ncccc23)CC1 | 24.1% (active)
101 | O=C1C(SCCO)=C(SCCO)C(=O)c2ccccc21 | 66.7% (active)
102 | O=c1ccc2c(OCCCCc3ccccc3)c3ccoc3cc2o1 | 18.3% (active)
103 | C=C1C[C@@]23CC[C@H]4[C@@](C)(CCC[C@@]4(C)C(=O)OC4OC(CO)C(O)C(O)C4O)[C@@H]2CCC1(OC1OC(CO)C(O)C(O)C1OC1OC(CO)C(O)C(O)C1O)C3 (stereo partly specified) | -13.9% (inactive)
104 | CCN1/C(=C/C(C)=O)Sc2ccc(OC)cc21 | 58.1% (active)
105 | O=C(O)c1cccnc1Nc1cccc(C(F)(F)F)c1 | 3.2% (active)
106 | NC[C@H](O)c1ccc(O)c(O)c1 | 55.1% (active)
